Hits are enriched below; roughly 2.3% of the tested compounds scored in any of these assays.
CHO-K1 Ca ag = counter-screen for M1 agonists: effect in parental CHO-K1 cells; Fluo-8 calcium fluorescence; scaled to maximal ATP response, vehicle zero; activation, % at 3 µM; hit rate 0.48% among 360,000; in the data active means activation above about 15%;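 further: untransfected CHO-K1 host cells lacking M1 receptor as counterscreen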
CHRM1 antagonist = human CHRM1 antagonism; P11229; inhibition, % at 3 µM; hit rate 1.3% among 360,000; CHO-K1 hM1, Fluo-8 calcium fluorescence, ACh EC80 antagonist;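 active means percent inhibition above its own plate's cutoff, namely the mean of that plate's compound wells plus 3 SD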;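 further: peak over basal fluorescence ratio during 140 s after agonist addition; 0% = ACh EC80 plus DMSO and 100% = DMSO alone without agonist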
Target sequence (P11229 whole entry, looked up): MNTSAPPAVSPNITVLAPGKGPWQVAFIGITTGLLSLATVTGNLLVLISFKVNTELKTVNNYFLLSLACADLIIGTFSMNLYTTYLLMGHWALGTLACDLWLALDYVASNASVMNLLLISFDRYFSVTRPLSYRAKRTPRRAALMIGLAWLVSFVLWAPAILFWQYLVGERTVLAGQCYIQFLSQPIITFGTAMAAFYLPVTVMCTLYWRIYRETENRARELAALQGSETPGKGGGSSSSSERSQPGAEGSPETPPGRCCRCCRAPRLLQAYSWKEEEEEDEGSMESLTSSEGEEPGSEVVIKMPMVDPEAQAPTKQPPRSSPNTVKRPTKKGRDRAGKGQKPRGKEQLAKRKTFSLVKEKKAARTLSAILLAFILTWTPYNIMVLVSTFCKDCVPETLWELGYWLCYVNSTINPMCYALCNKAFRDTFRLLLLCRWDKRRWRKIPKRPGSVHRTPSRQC
M1 PAM = human CHRM1 positive allosteric modulation | activation, % at 3 µM | hit rate 0.088% among 360,000 | P11229 | AID 588819 | CHO-K1 hM1, Fluo-8 calcium fluorescence, ACh EC20; 0% = ACh EC20, 100% = maximal ACh; in the data active means activation above about 19%, passing the limit was not always enough
M1 ag = agonists of human M1 muscarinic receptor | hit rate 0.33% among 360,000 | AID 588814 | activation, % at 3 µM | CHO-K1 hM1, Fluo-8 calcium fluorescence, agonist mode; 0% DMSO, 100% acetylcholine EC100 | P11229;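 active means activation above the run's mean compound activation plus 3 SD, cut at about 16% in these data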;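 further: peak over basal fluorescence ratio within a 140 s kinetic read after compound addition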
CHO-K1 Ca antag = M1 antagonist counterscreen hit in parental CHO-K1 cells. inhibition, % at 3 µM. AID 602250. ATP-induced calcium, Fluo-8 fluorescence. hit rate 0.6% among 360,000;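 active means inhibition above a per-plate cutoff, the plate's mean sample inhibition plus 3 SD, cut at about 24% in these data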;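 further: 0% = DMSO plus EC80 ATP and 100% = DMSO alone without ATP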
M1 PAM parental = nonselective activator or artifact in parental CHO-K1 calcium assay | activation, % at 3 µM | hit rate 0.02% among 360,000 | AID 602247 | ATP EC20, Fluo-8 calcium fluorescence; 0% at ATP EC20, 100% at ATP max;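 active means activation above the run cutoff, the mean activation of all test compounds plus 3 SD, cut at about 40% in these data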;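 further: peak over basal fluorescence ratio in a 140 s read after ATP addition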
The depositor's hits bear a star.

How did CN1CCN(C(=O)COc2ccc(Oc3ccccc3)cc2)CC1 do in these assays?
CHO-K1 Ca ag: 2.0; CHRM1 antagonist: -2.3; M1 PAM: 7.8; M1 ag: -14.5; CHO-K1 Ca antag: -17.6; M1 PAM parental: 10.3

Results for CC(Cc1ccccc1Sc1ccccc1)N(C)C (stereo not given) ?
CHO-K1 Ca ag: 1.8; CHRM1 antagonist: 97.9*; M1 PAM: -23.9; M1 ag: -10.5; CHO-K1 Ca antag: -5.7; M1 PAM parental: 23.0

How did CC(Cc1ccccc1Sc1ccc(O)cc1)N(C)C (stereo not given) do in these assays?
CHO-K1 Ca ag: 1.6; CHRM1 antagonist: 82.8*; M1 PAM: -23.0; M1 ag: -4.3; CHO-K1 Ca antag: -2.7; M1 PAM parental: 8.9

What do the screens show for `CCOC(=O)C1(CCOc2ccccc2)CCN(C2Cc3ccccc3C2)CC1`?
CHO-K1 Ca ag: 3.2; CHRM1 antagonist: 45.9*; M1 PAM: -21.9; M1 ag: -4.9; CHO-K1 Ca antag: -9.4; M1 PAM parental: 11.3

Results for O=C(COc1ccc(Cl)cc1)N(c1ccc(Cl)cc1)C1CN2CCC1CC2 (stereo not given) ?
CHO-K1 Ca ag: 2.4; CHRM1 antagonist: 44.4*; M1 PAM: -20.9; M1 ag: -3.9; CHO-K1 Ca antag: -7.4; M1 PAM parental: 2.5

Results for O=C(Nc1ccncc1)c1cccn(Cc2ccccc2)c1=O ?
CHO-K1 Ca ag: 31.9*; CHRM1 antagonist: 8.1; M1 PAM: -1.2; M1 ag: -11.9; CHO-K1 Ca antag: 10.8; M1 PAM parental: -12.2

Results for O=C1Nc2ccc(Br)cc2C(c2ccc(Cl)cc2)=NC1O (stereo not given) ?
CHO-K1 Ca ag: 22.8*; CHRM1 antagonist: 1.9; M1 PAM: 9.2; M1 ag: 11.3; CHO-K1 Ca antag: 13.2; M1 PAM parental: 8.9

Results for CC(=O)Nc1ccc(S(=O)(=O)N2Cc3ccccc3-n3nncc3C2)cc1 ?
CHO-K1 Ca ag: 0.7; CHRM1 antagonist: -11.3; M1 PAM: 4.9; M1 ag: -2.4; CHO-K1 Ca antag: -10.5; M1 PAM parental: 18.2

Results for CC1=CC(C)CC(C)OC(=O)CC(c2ccc(O)cc2)NC(=O)C(Cc2c(Br)[nH]c3ccccc23)N(C)C(=O)C(C)NC(=O)C(C)C1 (stereo not given) ?
CHO-K1 Ca ag: 2.1; CHRM1 antagonist: -27.9; M1 PAM: 12.2; M1 ag: -2.1; CHO-K1 Ca antag: -13.7; M1 PAM parental: 15.5

Results for COc1ccccc1OCC#CCN1CCCC1 ?
CHO-K1 Ca ag: 1.8; CHRM1 antagonist: 90.3*; M1 PAM: -21.8; M1 ag: -6.9; CHO-K1 Ca antag: 1.7; M1 PAM parental: 10.5

How did CCOC(=O)C1(CCOc2ccccc2)CCN(C(C)CSC)CC1 (stereo not given) do in these assays?
CHO-K1 Ca ag: 3.5; CHRM1 antagonist: 2.8; M1 PAM: -9.6; M1 ag: -9.3; CHO-K1 Ca antag: -15.4; M1 PAM parental: 24.1

How did CSc1ccc(C(=O)C2CCCN(Cc3cccnc3)C2)cc1 (stereo not given) do in these assays?
CHO-K1 Ca ag: 5.2; CHRM1 antagonist: 33.9*; M1 PAM: -32.9; M1 ag: -12.8; CHO-K1 Ca antag: -3.1; M1 PAM parental: 11.3

How did CC(C)(OOC1(c2ccccc2)NC(=O)c2ccccc21)c1ccccc1 (stereo not given) do in these assays?
CHO-K1 Ca ag: -0.7; CHO-K1 Ca antag: -11.5; M1 PAM parental: 4.3

Results for COc1ccccc1CN1CCCC(C(=O)c2ccccc2SC)C1 (stereo not given) ?
CHO-K1 Ca ag: 2.9; CHRM1 antagonist: 32.0; M1 PAM: -20.2; M1 ag: -6.4; CHO-K1 Ca antag: 0.8; M1 PAM parental: 9.4

What do the screens show for `Clc1ccc(OCC#CCN2CCCCCC2)cc1`?
CHO-K1 Ca ag: 0.9; CHRM1 antagonist: 48.9*; M1 PAM: -21.9; M1 ag: -5.5; CHO-K1 Ca antag: -14.1; M1 PAM parental: 12.3

Results for COc1ccccc1Sc1ccccc1CC(C)N (stereo not given) ?
CHO-K1 Ca ag: 2.5; CHRM1 antagonist: -1.6; M1 PAM: 1.1; M1 ag: -5.9; CHO-K1 Ca antag: -1.8; M1 PAM parental: 12.6

Results for CCCN(CC1CC1)CC(O)c1ccccc1 (stereo not given) ?
CHO-K1 Ca ag: 0.7; CHRM1 antagonist: 5.4; M1 PAM: -0.1; M1 ag: -9.2; CHO-K1 Ca antag: -9.1; M1 PAM parental: 5.8

Results for Cc1cccc(C)c1-n1nnnc1C(c1cccc2ccccc12)N1CCC2(CC1)C(=O)NCN2c1ccccc1 (stereo not given) ?
CHO-K1 Ca ag: -0.2; CHRM1 antagonist: 6.6; M1 PAM: -13.0; M1 ag: -1.5; CHO-K1 Ca antag: 18.2; M1 PAM parental: -10.3

Results for CSc1ccc(CN2CCN(Cc3ccccc3Cl)CC2)cc1 ?
CHO-K1 Ca ag: -0.2; CHRM1 antagonist: 4.5; M1 PAM: -5.3; M1 ag: -5.1; CHO-K1 Ca antag: -3.0; M1 PAM parental: 1.2

How did O=c1[nH]c(O)c(C=NC2CCCCC2)c(=O)[nH]1 do in these assays?
CHO-K1 Ca ag: 0.1; CHRM1 antagonist: 2.4; M1 PAM: 25.9*; M1 ag: -2.3; CHO-K1 Ca antag: -9.4; M1 PAM parental: 7.2

What do the screens show for `CC(C)(C)N1CC(C(=O)c2ccccc2)C1c1ccccc1` (stereo not given)?
CHO-K1 Ca ag: -0.1; CHRM1 antagonist: 4.9; M1 PAM: -9.8; M1 ag: -8.8; CHO-K1 Ca antag: -13.5; M1 PAM parental: 13.5

What do the screens show for `COc1cc(Br)cc(CN2CCN(C)CC2)c1O`?
CHO-K1 Ca ag: 0.0; CHRM1 antagonist: 59.3*; M1 PAM: -32.1; M1 ag: -14.5; CHO-K1 Ca antag: -4.8; M1 PAM parental: 1.8

What do the screens show for `CSc1ccccc1C(=O)C1CCCN(Cc2ccncc2)C1` (stereo not given)?
CHO-K1 Ca ag: 2.6; CHRM1 antagonist: 55.0*; M1 PAM: -23.3; M1 ag: -7.1; CHO-K1 Ca antag: -14.2; M1 PAM parental: 15.1

How did O=C(COc1ccc(Cl)cc1)N(c1ccccc1Cl)C1CN2CCC1CC2 (stereo not given) do in these assays?
CHO-K1 Ca ag: 1.8; CHRM1 antagonist: 74.6*; M1 PAM: -24.8; M1 ag: -6.4; CHO-K1 Ca antag: 10.3; M1 PAM parental: -11.9

How did CC1CCN(C(CC(=O)c2ccccc2)C(=O)c2ccccc2)CC1 (stereo not given) do in these assays?
CHO-K1 Ca ag: 2.6; CHRM1 antagonist: -9.6; M1 PAM: 10.2; M1 ag: 6.2; CHO-K1 Ca antag: -13.8; M1 PAM parental: 20.5

Results for Cc1ccc2c(c1)Oc1ccccc1N=C2 ?
CHO-K1 Ca ag: 0.1; CHRM1 antagonist: 4.2; M1 PAM: -2.5; M1 ag: -0.7; CHO-K1 Ca antag: 6.7; M1 PAM parental: 8.9

Results for CN1CCN(Cc2ccccc2Sc2ccccc2)CC1 ?
CHO-K1 Ca ag: 2.5; CHRM1 antagonist: 100.5*; M1 PAM: -22.4; M1 ag: -9.6; CHO-K1 Ca antag: -10.4; M1 PAM parental: 10.7

Compound activity deposited in PubChem by The Scripps Research Institute Molecular Screening Center.
